PubChem BioAssay AID624116 (National Center for Advancing Translational Sciences (NCATS), 2012)
Results filed as inconclusive are left out. A call without a number means that no potency is given here. Calls of active or inactive are those of the source. Calls follow the shape of the dose curve; as a rule, active = well fitted activation curve with a large enough effect; inconclusive = small, poorly fitted or top-dose-only effect; inactive = no such curve, though single readings can be large or run the other way.

test: qHTS Assay for Rab9 Promoter Activators: Hit Validation Using Renilla Luciferase Read-Out for Rab9; settings: Huh7 Rab9 promoter Renilla luciferase reporter, 24 h; series mostly up to 76.9 µM
Description: Niemann Pick Type C (NPC) is a rare neurodegenerative lipidosis that is characterized by lipid storage in the endosomal/lysosomal system. Treatment modalities for this devastating disease are currently non-existent due to the severe obstacles associated with accessing the central nervous system with proteins or genes. The majority of mutations causing NPC disease are missense mutations that are distributed throughout the length of the NPC1 protein, with the most prevalent being the I1061T allele. Although NPC1 mutant proteins may be functional, they are typically trapped in the ER due to misfolding. […] We have developed and optimized a cell based renilla luciferase reporter assay in 1536 well format for the identification of up-regulators of the mutant Rab9 promoter. This assay presents data on the validation of hits from the primary screen, which used a firefly luciferase read-out. NIH Chemical Genomics Center [NCGC] NIH Molecular Libraries Probe Production centers Network [MLPCN] MLPCN Grant: MH089375 Assay Submitter (PI): Yiannis A. Ioannou
Huh7 cells stably expressing NPC promoter-luciferase will be seeded at 1,500 cells/well in 5 uL in 1,536-well white opaque plates with 23 nL/well of compound in DMSO solution. The assay plates will be incubated at 37 deg C for 24 hours, after which 3 uL/well BriteLite plus luciferase detection reagent mixture (Perkin Elmer) will be added. Luminescence signal will be measured in a ViewLux plate reader (Perkin Elmer) after a 10 minute incubation at the room temperature.
Potency is read from the fitted curve at half-maximal effect.

Row | SMILES | Potency
1 | Cn1c(SCc2ccccc2)nnc1-c1cnccn1 | inactive
2 | COC(=O)c1ccc(NC(=O)c2ccc3nc(C)sc3c2)cc1 | inactive
3 | CCc1cc(C(=O)Nc2ccccc2)cs1 | inactive
4 | Fc1ccc(-c2nc3nc4ccccc4nc3n2Cc2ccco2)cc1 | inactive
5 | CC1CCc2sc(C(=O)NNC(=S)NC3CC3)cc2C1 (stereo not given) | inactive
6 | Cc1nc(SCC(=O)NC(=O)NC(C)(C)C)nc(C)c1C | inactive
7 | CC(=O)Nc1ccc(NC(=O)COc2ncnc3ccccc23)cc1 | inactive
8 | Cc1c(C(O)CN2CCN(Cc3ccc4c(c3)OCO4)CC2)c2ccccc2n1C (stereo not given) | inactive
9 | Cc1cc(C)cc(N(CC(=O)NC2CCCC2)C(=O)CNC(=O)c2ccco2)c1 | inactive
10 | COc1cccc(CNC(=O)CN(c2cc(C)cc(C)c2)S(=O)(=O)c2c(C)noc2C)c1 | inactive
11 | COC(=O)CSc1nc2cc3c(cc2cc1C#N)OCO3 | inactive
12 | CC(C)C1(CCNC(=O)c2cccs2)CCOC(C)(C)C1 (stereo not given) | inactive
13 | CCCC(C)NC(=O)c1ccc(OCc2ccc(Cl)cc2)c(OC)c1 (stereo not given) | inactive
14 | Cc1ccc2c(c1)sc1nc(=O)n(-c3ccccc3)c(=O)n12 | inactive
15 | CCCCc1cc(=O)oc2cc(OCC(=O)N3CCOCC3)ccc12 | inactive
16 | COCCNC(=O)Cn1nc(-c2ccccc2)c2ccccc2c1=O | inactive
17 | Nc1ccc(C(=O)Nc2ccccc2N)cc1 | 16.4 µM (active)
18 | O=C(NCCc1ccccc1)c1cc2ncc(Br)cn2n1 | inactive
19 | Cc1ccc(C(=O)Nc2ccc(N3CCN(C)CC3)nc2)cc1 | inactive
20 | CCCN(CCC)CCCNC(=O)c1cc2cc3ccc(Cl)cc3nc2o1 | inactive

Row | SMILES | Potency
21 | COC(=O)Nc1nc2ccc(Br)cc2s1 | inactive
22 | Nc1ccccc1C(=O)N/N=C1/C2CN3CCN(C2)CC1(Cc1ccccc1)C3 | inactive
23 | CC(C)(C)NC(=S)NNC(=O)c1ccc2ncccc2c1 | inactive
24 | Cc1nc(-c2ccccn2)sc1C(=O)Nc1ccc(F)cc1F | inactive
25 | O=C(Nc1ccc(-c2nc3cccnc3s2)cc1)c1ccc(Cl)nc1 | inactive
26 | O=C(COC(=O)c1ccc(-c2nnc(-c3ccccc3)o2)cc1)c1ccccc1 | inactive
27 | CC1CN(C(=O)c2ccncc2)CC(C)O1 (stereo not given) | inactive
28 | Cc1ccc(NC(=O)c2cccc(N3C(=O)CCC3=O)c2)nc1 | inactive
29 | COCCSc1ncnc2c1oc1nc3c(cc12)COC(C)(C)C3 | inactive
30 | O=C(CSc1ncccn1)Nc1cccc2ccccc12 | inactive
31 | CCOC(=O)c1cc2sccc2n1CC(=O)N1CCCc2ccccc21 | inactive
32 | CC(Sc1nnc(C(F)(F)F)n1C)C(=O)Nc1ccc(S(N)(=O)=O)cc1 (stereo not given) | inactive
33 | CC(=O)Nc1ccc(-c2csc(Nc3ncccn3)n2)cc1 | inactive
34 | COCCNC(=O)CN1C(=O)NC(c2ccccc2)(c2ccccc2)C1=O | inactive
35 | O=C(NC1CCCC1)C(c1ccc(F)cc1)N(C(=O)c1csnn1)c1ccccc1 (stereo not given) | inactive
36 | Cc1ccc(S(=O)(=O)/N=C(/Nc2ccccn2)c2ccc(Cl)cc2)cc1 | 14.6 µM (active)
37 | Cc1ccccc1NC(=O)CSc1ccc(-c2cccnc2)nn1 | inactive
38 | COc1ccc(-c2cc(C(=O)Nc3ccccc3F)on2)cc1 | inactive
39 | O=C(c1cccc(Oc2ccc([N+](=O)[O-])cc2)c1)N1CCOCC1 | inactive
40 | CCC(=O)NC(=S)Nc1ccc(N2CCOCC2)cc1 | inactive
